The values below come from PubChem BioAssay (EPA / NIEHS).

Test [1] can be described thus: APR_HepG2_P-H2AX_72hr: Apredica 72-hour HepG2 Assay for H2AX Phosphorylation (AID 2282916).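 Note: phospho-histone H2A.x immunostain intensity per cell marking DNA damage.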 The settings on record: imaging, actives raise or lower the signal. Put shortly: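 Following 72 hr treatment with 0.39–200 uM compound, HepG2 cells were formaldehyde-fixed, permeabilized and stained for phospho-H2A.x; signal was measured by high-content imaging and fitted bidirectionally against DMSO controls.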

Test [2] is described as follows: APR_HepG2_MitoMembPot_72hr: Apredica 72-hour HepG2 Assay for Mitochondrial Membrane Potential (AID 2282917). As to conditions: imaging, actives raise or lower the signal. A digest of the protocol: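 Membrane potential read by MitoTracker Red CMXRos (250 nM, 30 min, pre-fixation) fluorescence imaging of HepG2 after 72 hr exposure. Ten concentrations, 0.39–200 uM, duplicate wells, 0.5% DMSO; fitted in both directions against DMSO baseline.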

Test [3] is described as follows: APR_HepG2_MitoticArrest_72hr: Apredica 72-hour HepG2 Assay for Mitotic Arrest (AID 2282918). The settings on record: high-content imaging, actives raise or lower the signal. Put shortly: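 Read-out is phospho-histone H3 immunofluorescence with Hoechst nuclear segmentation, imaged at 20x. Human HepG2 liver cells received ten concentrations (0.39–200 uM, final DMSO 0.5% v/v) for 72 hr before fixation. Gain or loss of signal was fitted relative to DMSO.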

The nature of test [4]: APR_HepG2_MicrotubuleCSK_72hr: Apredica 72-hour HepG2 Assay for Microtubule CSK Stabilty (AID 2282919). As to conditions: HepG2 microtubule cytoskeleton, high-content imaging, actives raise or lower the signal. A digest of the protocol: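 Read-out is tubulin fluorescence intensity from high-content imaging of HepG2 cells, with nuclei identified by Hoechst 33342. Treatment lasts 72 h at 0.39–200 uM, and curves are fitted bidirectionally against the DMSO negative control.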

The nature of test [5]: APR_HepG2_P-H2AX_24hr: Apredica 24-hour HepG2 Assay for H2AX Phosphorylation (AID 2282920). The settings on record: high-content imaging, actives raise or lower the signal. Put shortly: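 HepG2, 24 hr, cpd 0.39–200 uM (10 conc, duplicate), DMSO 0.5% v/v final. Fix 3.7% formaldehyde, Triton X-100 permeabilize, anti-phospho-H2A.x 1:200 + Hoechst 2 ug/mL. Imaged, bidirectional fit vs DMSO.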

The nature of test [6]: APR_HepG2_StressKinase_72hr: Apredica 72-hour HepG2 Assay for Stress Kinase (AID 2282921). As to conditions: HepG2 stress kinase (phospho-c-Jun) imaging, actives raise or lower the signal. Put shortly:
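Fluorescence intensity of Cy3-tagged anti-phospho-c-Jun antibody, quantified per cell from Hoechst-defined nuclei across six images per well, served as the read-out following 72 h exposure (0.39–200 uM, 0.5% v/v DMSO).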

Test [7] is described as follows: APR_HepG2_StressKinase_24hr: Apredica 24-hour HepG2 Assay for Stress Kinase (AID 2282922). As to conditions: HepG2 stress kinase (phospho-c-Jun) imaging, actives raise or lower the signal. A digest of the protocol:
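HepG2, 24 hr dosing, 0.39–200 uM in duplicate, 0.5% DMSO; formaldehyde fix (3.7%), 0.5% Triton X-100; anti-phospho-c-Jun + Cy3 secondary, Hoechst counterstain; ArrayScan imaging; bidirectional curve fit vs DMSO baseline.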

Test [8] is described as follows: APR_HepG2_p53Act_72hr: Apredica 72-hour HepG2 Assay for p53 Activation (AID 2282923).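 Note: average cellular p53 protein immunofluorescence intensity in HepG2 cells.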 As to conditions: high-content imaging, actives raise or lower the signal. Put shortly:
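HepG2 monolayers receive test compounds in duplicate at ten concentrations (0.39 through 200 uM) for 72 hr. They are then formaldehyde-fixed, antibody-labelled for p53, Hoechst-stained and imaged, with activity fitted bidirectionally versus DMSO.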

The nature of test [9]: APR_HepG2_MitoMass_72hr: Apredica 72-hour HepG2 Assay for Mitochondrial Mass (AID 2282924).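 Note: MitoTracker Red CMXRos stain intensity per cell imaged as mitochondrial mass.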 The settings on record: high-content imaging, actives raise or lower the signal. Put shortly: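 HepG2, 72 hr cmpd, 10 conc 0.39–200 uM in dup, DMSO 0.5% v/v. MitoTracker Red CMXRos 250 nM 30 min pre-fix; formaldehyde 3.7% fix 30 min RT. HCS imaging, gain/loss fit vs DMSO.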
Test [10] can be described thus: APR_HepG2_NuclearSize_72hr: Apredica 72-hour HepG2 Assay for Nuclear Size (AID 2282925). As to conditions: high-content imaging, actives raise or lower the signal. A digest of the protocol:
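HepG2; cpd 0.39–200 uM, 10 conc, duplicate; 72 h; DMSO 0.5% v/v; fix 3.7% formaldehyde 30 min RT; Triton permeabilization; Hoechst 2 ug/mL; HCS imaging 20x; nuclear diameter; gain/loss fit vs DMSO.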

Test [11] in a line: ATG_CRE_CIS: Attagene CIS-FACTORIAL HepG2 Assay for human cAMP Responsive Element (CRE) binding protein 3 (AID 2282926). The settings on record: HepG2 CRE cis-reporter, Attagene multiplexed mRNA; actives raise or lower the signal. A digest of the protocol: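 Human liver HepG2, transient MRTU transfection, 24 h compound exposure. Total RNA → oligo(dT) RT → PCR → 6-FAM primer extension → HpaI cut → CE. Activity called both directions vs DMSO.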

For test [12], the target named is CCAAT/enhancer-binding protein beta (Homo sapiens) (UniProt P17676). The test is described as follows: ATG_C_EBP_CIS: Attagene CIS-FACTORIAL HepG2 Assay for human CCAAT/Enhancer Binding Protein (C/EBP) beta (AID 2282927). The settings on record: HepG2 Attagene cis-factorial transcription factor reporter; actives raise or lower the signal. A digest of the protocol:
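Endogenous C/EBPb-driven reporter transcripts measured in transfected human HepG2 cells at 24 h via RT-PCR and capillary electrophoresis of labelled fragments. Activity fitted in both directions relative to DMSO baseline.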

Test [13] can be described thus: ATG_CMV_CIS: Attagene CIS-FACTORIAL HepG2 Assay for human CMV (Internal Marker) (AID 2282928).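 Note: endpoint acts as a background internal control marker rather than a target.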 As to conditions: HepG2 CMV promoter reporter, transcription factor profiling; actives raise or lower the signal. A digest of the protocol: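 Endogenous transcription factor activity read in HepG2 via transfected cis-promoter reporter units. After 24 h dosing, reporter mRNA measured by RT-PCR/capillary electrophoresis; gain or loss of signal fit relative to DMSO.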

Test [14] in a line: ATG_DR4_LXR_CIS: Attagene CIS-FACTORIAL HepG2 Assay for human Liver X Receptor (LXR), DR4 submotif (AID 2282929). The settings on record: HepG2 Attagene DR4 cis-reporter, mRNA transcription; actives raise or lower the signal. Put shortly:
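HepG2, transient MRTU transfection, cis-element (DR4) promoter; 24 h compound exposure; total RNA → oligo(dT) RT → PCR → 6-FAM primer extension → HpaI cut → CE. Gain/loss vs DMSO, bidirectional fit.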

Test [15] deals with Aryl hydrocarbon receptor (Homo sapiens) (UniProt P35869). The test is described as follows: ATG_Ahr_CIS: Attagene CIS-FACTORIAL HepG2 Assay for human Aryl Hydrocarbon Receptor (Ahr) (AID 2282930). As to conditions: HepG2 AhR cis-factorial reporter transcription; actives raise or lower the signal. A digest of the protocol: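 Reporter mRNA levels, quantified by RT-PCR and fluorescent capillary electrophoresis, reflect endogenous AhR transcriptional activity in HepG2 cells carrying transfected cis-promoter reporter constructs. Readout at 24 h post-dose; gain or loss fitted against DMSO baseline.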
Sequence of Aryl hydrocarbon receptor (Homo sapiens) (P35869 whole entry, looked up): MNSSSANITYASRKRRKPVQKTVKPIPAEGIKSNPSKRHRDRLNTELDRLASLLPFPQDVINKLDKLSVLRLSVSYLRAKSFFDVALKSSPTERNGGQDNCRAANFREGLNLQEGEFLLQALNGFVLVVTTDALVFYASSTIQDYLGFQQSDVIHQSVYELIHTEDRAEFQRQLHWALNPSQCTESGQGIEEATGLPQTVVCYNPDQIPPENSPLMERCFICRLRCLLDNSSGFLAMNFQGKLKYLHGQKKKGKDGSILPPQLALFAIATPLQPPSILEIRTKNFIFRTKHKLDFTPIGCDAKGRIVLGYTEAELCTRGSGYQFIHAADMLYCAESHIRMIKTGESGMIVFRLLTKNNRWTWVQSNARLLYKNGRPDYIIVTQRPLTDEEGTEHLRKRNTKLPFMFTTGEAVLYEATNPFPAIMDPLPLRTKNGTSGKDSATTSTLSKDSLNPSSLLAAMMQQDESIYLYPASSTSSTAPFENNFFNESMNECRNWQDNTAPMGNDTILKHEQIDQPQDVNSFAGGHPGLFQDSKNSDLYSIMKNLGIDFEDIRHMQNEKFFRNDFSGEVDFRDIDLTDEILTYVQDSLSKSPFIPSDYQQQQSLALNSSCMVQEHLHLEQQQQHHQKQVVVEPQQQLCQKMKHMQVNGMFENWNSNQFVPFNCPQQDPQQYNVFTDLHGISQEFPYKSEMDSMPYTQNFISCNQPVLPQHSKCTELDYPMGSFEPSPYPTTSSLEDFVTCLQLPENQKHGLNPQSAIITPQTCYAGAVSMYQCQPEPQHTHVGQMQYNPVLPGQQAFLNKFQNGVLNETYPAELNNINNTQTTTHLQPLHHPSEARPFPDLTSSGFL

Test [16] is described as follows: ATG_AP_1_CIS: Attagene CIS-FACTORIAL HepG2 Assay for human Activator Protein 1 (AP-1) (AID 2282931). The settings on record: HepG2 Attagene cis-factorial AP-1 reporter mRNA; actives raise or lower the signal. Put shortly: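 Transient MRTU transfection of HepG2 → 24 h chemical treatment → RNA isolation, RT-PCR, 6-FAM labelling, HpaI digest → capillary electrophoresis. Fit: bidirectional, DMSO negative control.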

Test [17] in a line: ATG_AP_2_CIS: Attagene CIS-FACTORIAL HepG2 Assay for human Activator Protein 2 (AP-2) (AID 2282932). As to conditions: HepG2 AP-2 cis-reporter, Attagene transcription factor profiling; actives raise or lower the signal. A digest of the protocol:
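Step one: transient transfection of HepG2 with reporter transcription units. Step two: 24 h chemical exposure. Step three: RNA extraction, RT-PCR, labelled fragment analysis by capillary electrophoresis; DMSO serves as baseline.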

In test [18] the target is Retinoic acid receptor alpha (Homo sapiens) (UniProt P10276). The test is described as follows: ATG_DR5_RAR_CIS: Attagene CIS-FACTORIAL HepG2 Assay for human Retinoic Acid Receptor Alpha (RARE), DR5 submotif (AID 2282934).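 For AC50: reporter responds to endogenous RAR alpha beta and gamma in HepG2 not RARA alone.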 The settings on record: HepG2 Attagene cis-factorial RARE DR5 reporter, mRNA; actives raise or lower the signal. A digest of the protocol: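 Reporter transcripts from a DR5-regulated unit, measured via RT-PCR plus capillary electrophoresis, reflect endogenous RAR activity in transiently transfected human HepG2 liver cells. Exposure lasted 24 h; gain or loss of signal scored against DMSO.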
Sequence of Retinoic acid receptor alpha (Homo sapiens) (P10276 whole entry, looked up): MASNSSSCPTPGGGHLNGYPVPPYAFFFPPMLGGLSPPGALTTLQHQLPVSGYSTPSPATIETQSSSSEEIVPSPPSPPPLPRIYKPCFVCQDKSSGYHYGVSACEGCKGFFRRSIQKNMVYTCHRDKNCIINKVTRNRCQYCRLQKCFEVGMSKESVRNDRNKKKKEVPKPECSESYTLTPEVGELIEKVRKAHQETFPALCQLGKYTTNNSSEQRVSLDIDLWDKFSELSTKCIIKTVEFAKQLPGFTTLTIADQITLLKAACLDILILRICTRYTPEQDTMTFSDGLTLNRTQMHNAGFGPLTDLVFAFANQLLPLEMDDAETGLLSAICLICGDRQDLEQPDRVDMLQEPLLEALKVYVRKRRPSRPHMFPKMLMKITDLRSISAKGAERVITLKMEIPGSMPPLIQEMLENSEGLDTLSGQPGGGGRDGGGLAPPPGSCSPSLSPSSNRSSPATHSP

Test [19] has as its target Transcription factor E2F1 (Homo sapiens) (UniProt Q01094). The test is described as follows: ATG_E2F_CIS: Attagene CIS-FACTORIAL HepG2 Assay for human E2F Transcription Factor 1 (AID 2282935). The settings on record: HepG2 Attagene cis-reporter, E2F reporter RNA transcripts; actives raise or lower the signal. Put shortly:
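Total RNA from 24 h-treated, reporter-transfected HepG2 cells undergoes DNase I treatment, oligo(dT) reverse transcription, PCR and 6-FAM primer extension before capillary electrophoresis.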

A short description of test [20]: ATG_BRE_CIS: Attagene CIS-FACTORIAL HepG2 Assay for human Bone Morphogenetic Protein (BMP) Response Element (BRE) (AID 2282933). As to conditions: HepG2 BMP response element reporter, Attagene transcription factor profiling; actives raise or lower the signal. A digest of the protocol: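 Endogenous transcription factor activity at a BMP response element was monitored in transfected HepG2 cells 24 h after dosing. Fluorescent RT-PCR products were resolved by capillary electrophoresis, and activity was fitted in both directions versus DMSO.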

Several values for one entry are separate records, joined by “and”; a condition that tells them apart may be missing. Identical values can stand only once. A structure can be active in one record and inactive in another. Activity calls are given as the source filed them. Rule for the calls: active = hit-call score of the fitted dose curve at least 0.9, where 1 is the maximum; inactive = score below 0.9.

Sequence of CCAAT/enhancer-binding protein beta (Homo sapiens) (P17676 whole entry, looked up, the tested form may be a part): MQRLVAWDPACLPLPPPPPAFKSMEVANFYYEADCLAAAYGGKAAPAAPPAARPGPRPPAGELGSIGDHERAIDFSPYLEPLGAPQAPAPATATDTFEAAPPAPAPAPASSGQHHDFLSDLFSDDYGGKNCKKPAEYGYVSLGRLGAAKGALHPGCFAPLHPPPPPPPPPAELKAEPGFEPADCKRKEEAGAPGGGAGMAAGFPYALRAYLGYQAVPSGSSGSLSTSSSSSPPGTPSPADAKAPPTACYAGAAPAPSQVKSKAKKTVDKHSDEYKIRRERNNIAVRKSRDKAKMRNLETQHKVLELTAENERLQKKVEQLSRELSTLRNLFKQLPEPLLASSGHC
Sequence of Transcription factor E2F1 (Homo sapiens) (Q01094 whole entry, looked up): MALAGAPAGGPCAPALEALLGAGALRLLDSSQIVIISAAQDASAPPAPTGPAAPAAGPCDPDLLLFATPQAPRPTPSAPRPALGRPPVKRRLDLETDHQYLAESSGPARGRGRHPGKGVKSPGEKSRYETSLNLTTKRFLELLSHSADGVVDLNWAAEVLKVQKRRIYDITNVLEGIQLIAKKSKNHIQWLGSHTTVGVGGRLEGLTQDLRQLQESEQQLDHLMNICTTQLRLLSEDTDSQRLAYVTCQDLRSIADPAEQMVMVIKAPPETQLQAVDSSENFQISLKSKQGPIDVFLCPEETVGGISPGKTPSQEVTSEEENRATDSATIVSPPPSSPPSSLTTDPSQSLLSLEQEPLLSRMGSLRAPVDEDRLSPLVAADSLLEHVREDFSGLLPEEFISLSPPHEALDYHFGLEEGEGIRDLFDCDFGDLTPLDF

By AC50 is commonly meant the concentration giving half of the maximal activity seen. On to `Cc1ccccc1O`, for which the call in [1], in test [2], in test [3], in test [4], in test [5] and in [6] was inactive. Besides, the outcome in [7], in test [8], in test [9], in [10], in test [11] and in test [12] was inactive. The compound was classed as inactive in test [13], in [14], in [15], in test [17], in test [18] and in test [19]. In addition, in test [16], the concentration at half-maximal activity (AC50) was 140 µM (active).

Consider `CCOP(=S)(OCC)SCSC(C)(C)C`, for which the compound was classed as inactive in test [1], in test [2], in [3], in test [4], in [6] and in test [7]. For the same compound, the result in test [8], in test [9], in test [10], in test [11], in test [12] and in test [13] was inactive. The call in [14], in test [15], in [16], in [17], in test [20] and in [19] was inactive. For the same compound, the AC50 is 10.6 µM (active) in test [14] and 78.2 µM (active) in test [15].

Take `ClC(Cl)=C(c1ccc(Cl)cc1)c1ccc(Cl)cc1`: the result in test [1], in [2], in [4], in test [6], in [7] and in test [8] was inactive. Besides, the call in test [10], in test [11], in test [12], in test [15], in [17] and in test [20] was inactive. The call in [18] and in [19] was inactive. The AC50 is 22.5 µM (active) in test [3]; 53.7 µM (active) in [5]; 60.2 µM (active) in test [9]; 167 µM (active) in [11]; 166 µM (active) in test [12]; 57.2 µM (active) [middle of 4 runs] in test [13]. Moreover, the half-maximal activity concentration (AC50) in test [14] is 44.6 µM (active) [middle of 4 runs]; in test [15] it was 19.8 µM (active) and 122 µM (active); in test [16], 100 µM (active) and 64.2 µM (active) and 73.8 µM (active); in test [17], 135 µM (active); in test [18] it was 13.2 µM (active); in [19], 175 µM (active).

Take `c1ccc(-c2ccccc2)cc1`: the result in test [1], in [2], in test [3], in test [4], in test [5] and in test [6] was inactive. In addition, the compound was classed as inactive in test [7], in [8], in test [9], in [10], in [11] and in [12]. In addition, the outcome in test [13], in test [14], in test [15], in test [16], in test [17] and in test [18] was inactive. The compound was classed as inactive in [19].

`Clc1ccc(C(c2ccccc2Cl)C(Cl)(Cl)Cl)cc1` (configuration not stated): the call in test [1], in test [4], in test [6], in test [8], in [9] and in test [10] was inactive. In addition, the result in test [11], in test [12], in test [15], in test [17], in test [18] and in test [19] was inactive. In addition, the AC50 in [2] was 56.3 µM (active); in test [3], 50.9 µM (active); in test [7] it was 114 µM (active); in test [12] it was 131 µM (active); in [13], 37.5 µM (active) [middle of 4 runs]; in test [16] it was 40.4 µM (active) [middle of 4 runs].
